# Source: PubChem BioAssay AID493073 (Broad Institute, 2011)
# Hit rate of the full screen: of about 1,200 compounds, about 810 (68%) were called active. How the calls were made is not given here. So high a share suggests a set chosen from earlier hits. A selection follows. Entries with a potency or affinity are not part of this list.
# Assay: reducers of TRPM1 reporter luminescence, concentration series – cell-based, SK-MEL-5, cherry-picked, set 3, MITF inhibitor project, dose response (AID 493073)
# Details: SK-MEL-5 TRPM1 promoter luciferase, 24 h; series mostly up to 35 µM
row,Compound,outcome
1,N#Cc1nc(/C=C/c2ccccc2)oc1NCCCN1CCOCC1,inactive
2,Cc1cc(C(=O)Nc2ccc([N+](=O)[O-])cn2)cs1,inactive
3,CC(=O)c1cccc(Nc2nc(-c3cccnc3)cs2)c1,inactive
4,Cc1cc(O)ccc1Nc1nc(-c2cccnc2)cs1,inactive
5,C/C(=N/Nc1nc(C)c(C)s1)c1cccc([N+](=O)[O-])c1,inactive
6,C/C(=N/N=C(/C)c1cccs1)c1cccs1,inactive
7,Cc1nc2cc(NC(=O)Nc3cccc([N+](=O)[O-])c3)ccc2n1C,inactive
8,Cc1nn(C)cc1/C=C/C(=O)c1cccs1,inactive
9,CCCN1C(=O)c2ccc(C(=O)Nc3cc(C)ccc3O)cc2C1=O,inactive
10,CC1Cc2cc(-c3csc(N)n3)ccc2O1 (stereo unspecified),inactive
11,COc1ccc(Nc2oc(-c3ccc(OC)cc3)nc2C#N)cc1,inactive
12,CC(=O)Nc1ccc2c(c1)ncn2-c1ccccc1,inactive
13,O=C1c2ccccc2CN1c1ccccc1,inactive
14,N#Cc1cnc2sc3ccccc3n2c1=N,inactive
15,CC1(C)CC(=O)c2cnc(N3CCc4ccccc43)nc2C1,inactive
16,O=C(NCCSc1ccccc1)c1ccccc1F,inactive
17,COc1ccc(-c2cc(-c3ccccc3O)[nH]n2)cc1OC,inactive
18,COc1ccc(-c2nc3n(c2C)Cc2ccccc2-3)cc1,inactive
19,COc1ccc(C(=O)Nc2nc3ccc(OC)cc3s2)cc1,inactive
20,CCCOc1ccc(C(=O)Nc2ccc3c(c2)OCCO3)cc1,inactive
21,CCOC(=O)c1ccc(NC(=O)CC2SCCNC2=O)cc1 (stereo unspecified),inactive

row,Compound,outcome
1,Cc1ccc(NC(=O)c2ccc(OCC3CCCO3)cc2)c(C)c1 (stereo unspecified),inactive
2,CCOC(=O)c1ccc(NC(=O)c2ccnn2C)cc1,inactive
3,COc1cc(/C=N/N=C(N)N)ccc1OCc1ccc(Cl)cc1,inactive
4,Cc1ccc2nc(-c3ccncc3)[nH]c2c1,inactive
5,CC(=O)N/C(N)=N/c1nc(=O)c2ccccc2s1,inactive
6,CCOc1ccc(N(CC(=O)Nc2ccc(OC)cc2)S(C)(=O)=O)cc1,inactive
7,COc1ccc(/C=N/NC(=O)Cc2cccs2)cc1,inactive
8,COc1ccc(NC(=O)c2scc(S(=O)(=O)C(C)C)c2N)cc1,inactive
9,CCSc1nc2c(cnn2-c2ccccc2)c(=O)n1N,inactive
10,Nc1c(-c2ccc(Cl)cc2)nnn1-c1ccccc1,inactive
11,CCn1nccc1C(=O)Nc1ccc(C)c(C)c1,inactive
12,O=C(CCNc1ccccc1)c1ccc2c(c1)OCO2,inactive
13,O=C(Nc1ccc(F)c(Cl)c1)c1ccc2c(c1)OCO2,inactive
14,O=C(Cn1cnc2ccccc2c1=O)Nc1ccc2c(c1)OCCO2,inactive
15,C=CCn1cccc(C(=O)Nc2ccc(C)c(Cl)c2)c1=O,inactive
16,Cc1cccc(N(O)C(=O)Nc2cccc(Cl)c2)c1,inactive
17,CC(O)CNC(=O)C1CCN(Cc2ccc(OCc3ccccc3)cc2)CC1 (stereo unspecified),inactive
18,Nc1nc2ccccc2n1/N=C/c1ccc(-c2ccccc2)o1,inactive
19,Cc1c(/C=C/C(=O)c2ccc(Cl)s2)cnn1C,inactive
20,CCCCOC(=O)Nc1ccc2c(C)cc(=O)oc2c1,inactive
21,Cc1ccc(NC(=O)c2cc(-c3cccs3)on2)cc1,inactive

row,Compound,outcome
1,Cc1cc(C)c2sc(N(CCCN(C)C)C(=O)COc3ccc(Cl)cc3)nc2c1,inactive
2,Cc1ccc2nc(N(CCCN(C)C)C(=O)c3ccc4c(c3)CCCC4)sc2c1,inactive
3,CC(=O)N/C(N)=N/c1nc2cc(C)ccc2o1,inactive
4,CCOC(=O)c1cn2nc(Oc3ccccc3)ccc2n1,inactive
5,Cc1cn(CCC(=O)Nc2ccccc2N2CCOCC2)c2ccccc12,inactive
6,Clc1c(-c2ccccc2)nc2ccccn12,inactive
7,C=CCNC(=O)Cn1nnc(-c2ccc(-c3ccc(OC)cc3)cc2)n1,inactive
8,CCOC(=O)CSc1nc2cc(OCC)ccc2cc1C#N,inactive
9,O=C(Cn1cnc2c(oc3ccccc32)c1=O)c1ccccc1,inactive
10,c1ccc(Cc2cc(-c3ccccc3)on2)cc1,inactive
11,O=[N+]([O-])c1c(NCCCO)cc(Sc2ccc(Cl)cc2)c2nonc12,inactive
12,CC1CC2(C)Oc3ccccc3CC2C(C)C1CNCCCN(C)C (stereo unspecified),inactive
13,Cc1cc(C)c2c(N)c(C(=O)N/N=C/c3cccnc3)sc2n1,inactive
14,O=[N+]([O-])c1cccc(/C=N/Nc2ncc(Br)cn2)c1,inactive
15,Cc1ccc(NC(=O)c2cc3cccc([N+](=O)[O-])c3[nH]2)cc1,inactive
16,N/C(CS(=O)(=O)c1ccccn1)=N\OC(=O)c1ccccc1Cl,inactive
17,O=C(CC(=O)c1ccccc1)Nc1ccccn1,inactive
18,COc1ccc(NC(=O)c2cc3ccccc3[nH]2)cc1,inactive
19,COC(=O)[C@@H](C)NC(=O)c1ccc2oc(CCc3ccccc3)nc2c1,inactive
